Laboratory results as given in the supplement of paper PMC10037445.
Over roughly 2,900 compounds, “NF-kB SEAP reporter activity, fold change vs agonist alone” has its median near 0.99; the highest 2% begin near 2.6. The entries come from a sample that favours the highest values as a whole.

Legend:
RAW-Dual [1] = assay: NF-kB SEAP reporter activity, fold change vs agonist alone; cytotoxicity flag (confluency mask): not cytotoxic; higher = enhanced NF-kB activity
Procedure, shortened: (§1)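 RAW-Dual macrophages were seeded in DMEM at 50,000 cells/well in 384-well plates, given 50 nL of library stock by pin tool, and given a PRR agonist 1 h later. Plates were held at 37 °C, 5% CO2 for 20 hours, after which supernatant was read for IRF by QuantiLuc luminescence and for NF-κB by QuantiBlue absorbance at 620 nm. Reporter activity is expressed as fold change over wells that received agonist alone. A well was called cytotoxic when IncuCyte confluency fell below 70% of agonist controls in both mask sets.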

RAW-Dual [2] = assay: NF-kB SEAP reporter activity, fold change vs agonist alone; higher = enhanced NF-kB activity
Procedure, shortened: as §1

RAW-Dual [3] = assay: NF-kB SEAP reporter activity, fold change vs agonist alone; cytotoxicity flag (confluency mask): cytotoxic (confluency <70% of control); higher = enhanced NF-kB activity
Procedure, shortened: as §1

[4] = agonist: ODN 1826 (TLR9) 0.5 ug/mL
[5] = agonist: Pam2CSK4 (TLR2/6) 0.1 ug/mL
[6] = agonist: Pam3CSK4 (TLR2/1) 0.1 ug/mL
[7] = library stock concentration (final ~1000-fold dilution): 10 mM, cytotoxicity flag (confluency mask): not cytotoxic, agonist: Imiquimod (TLR7) […]
[8] = library stock concentration (final ~1000-fold dilution): 10 mM, cytotoxicity flag (confluency mask): not cytotoxic, agonist: MPLA (TLR4) […]

Compound: CC(C)(C)Cn1c(N)nc2ccc(-c3[nH]c(C(C)(C)C)nc3-c3ccc(F)cc3)nc21.CS(=O)(=O)O.CS(=O)(=O)O (library stock concentration (final ~1000-fold dilution): 10 mM water)
- NF-kB SEAP reporter activity (RAW-Dual [1]; agonist: LPS (TLR4) 0.1 ug/mL): 1.03
- NF-kB SEAP reporter activity (RAW-Dual [1]; [4]): 0.512
- NF-kB SEAP reporter activity (RAW-Dual [1]; [5]): 0.242
- NF-kB SEAP reporter activity (RAW-Dual [1]; [6]): 0.506

Compound: CC(C)(C)Cn1c(N)nc2ccc(-c3[nH]c(C(C)(C)C)nc3-c3ccc(F)cc3)nc21.CS(=O)(=O)O.CS(=O)(=O)O
- NF-kB SEAP reporter activity (RAW-Dual [2]; library stock concentration (final ~1000-fold dilution): 10 mM water, cytotoxicity flag (confluency mask): not cytotoxic, agonist: Imiquimod (TLR7) […]): 0.303
- NF-kB SEAP reporter activity (RAW-Dual [2]; library stock concentration (final ~1000-fold dilution): 10 mM water, cytotoxicity flag (confluency mask): not cytotoxic, agonist: MPLA (TLR4) […]): 0.892

Compound: C1=CCOCc2cc(ccc2OCCN2CCCC2)Nc2nccc(n2)-c2cccc(c2)COC1
- NF-kB SEAP reporter activity (RAW-Dual [2]; library stock concentration (final ~1000-fold dilution): 10 mM, cytotoxicity flag (confluency mask): cytotoxic (confluency <70% of control), agonist: Imiquimod (TLR7) […]): 1.52
- NF-kB SEAP reporter activity (RAW-Dual [2]; library stock concentration (final ~1000-fold dilution): 10 mM, cytotoxicity flag (confluency mask): cytotoxic (confluency <70% of control), agonist: MPLA (TLR4) […]): 0.838

Compound: C1=CCOCc2cc(ccc2OCCN2CCCC2)Nc2nccc(n2)-c2cccc(c2)COC1 (library stock concentration (final ~1000-fold dilution): 10 mM)
- NF-kB SEAP reporter activity (RAW-Dual [3]; agonist: LPS (TLR4) 0.1 ug/mL): 0.498
- NF-kB SEAP reporter activity (RAW-Dual [3]; [4]): 0.245
- NF-kB SEAP reporter activity (RAW-Dual [3]; [5]): 0.176
- NF-kB SEAP reporter activity (RAW-Dual [3]; [6]): 0.256

Compound: CC(C)n1cc(-c2ccc3c(c2)N(C)CC3)c2c(NS(=O)(=O)c3ccn(C)n3)ccnc21 (library stock concentration (final ~1000-fold dilution): 10 mM)
- NF-kB SEAP reporter activity (RAW-Dual [1]; agonist: LPS (TLR4) 0.1 ug/mL): 1.25
- NF-kB SEAP reporter activity (RAW-Dual [1]; [4]): 1.12
- NF-kB SEAP reporter activity (RAW-Dual [1]; [5]): 1.14
- NF-kB SEAP reporter activity (RAW-Dual [1]; [6]): 1.07

Compound: CC(C)n1cc(-c2ccc3c(c2)N(C)CC3)c2c(NS(=O)(=O)c3ccn(C)n3)ccnc21
- NF-kB SEAP reporter activity (RAW-Dual [2]; [7]): 0.948
- NF-kB SEAP reporter activity (RAW-Dual [2]; [8]): 1.02

Compound: O=C1c2c(O)cc(O)cc2OC(c2cc(O)c(O)c(O)c2)C1O (stereo unspecified) (library stock concentration (final ~1000-fold dilution): 10 mM)
- NF-kB SEAP reporter activity (RAW-Dual [1]; agonist: LPS (TLR4) 0.1 ug/mL): 0.954
- NF-kB SEAP reporter activity (RAW-Dual [1]; [4]): 1.02
- NF-kB SEAP reporter activity (RAW-Dual [1]; [5]): 0.798
- NF-kB SEAP reporter activity (RAW-Dual [1]; [6]): 0.657

Compound: O=C1c2c(O)cc(O)cc2OC(c2cc(O)c(O)c(O)c2)C1O (stereo unspecified)
- NF-kB SEAP reporter activity (RAW-Dual [2]; [7]): 0.946
- NF-kB SEAP reporter activity (RAW-Dual [2]; [8]): 1.07

Compound: CC(C)(C)NC(=O)c1cncn1C1CCN(c2ccc(-c3nnc(C(F)(F)F)o3)cn2)CC1 (library stock concentration (final ~1000-fold dilution): 10 mM)
- NF-kB SEAP reporter activity (RAW-Dual [1]; agonist: LPS (TLR4) 0.1 ug/mL): 6.27
- NF-kB SEAP reporter activity (RAW-Dual [1]; [4]): 3.15
- NF-kB SEAP reporter activity (RAW-Dual [1]; [5]): 1.66
- NF-kB SEAP reporter activity (RAW-Dual [1]; [6]): 2.84

Compound: CC(C)(C)NC(=O)c1cncn1C1CCN(c2ccc(-c3nnc(C(F)(F)F)o3)cn2)CC1
- NF-kB SEAP reporter activity (RAW-Dual [2]; [7]): 1.87
- NF-kB SEAP reporter activity (RAW-Dual [2]; [8]): 2.37

Compound: CC1(C)CCC2(C(=O)O)CCC3(C)C(=CCC4C5(C)CCC(=O)C(C)(C)C5CCC43C)C2C1 (stereo unspecified)
- NF-kB SEAP reporter activity (RAW-Dual [2]; [7]): 0.8
- NF-kB SEAP reporter activity (RAW-Dual [2]; [8]): 1.27

Compound: CC1(C)CCC2(C(=O)O)CCC3(C)C(=CCC4C5(C)CCC(=O)C(C)(C)C5CCC43C)C2C1 (stereo unspecified) (library stock concentration (final ~1000-fold dilution): 10 mM)
- NF-kB SEAP reporter activity (RAW-Dual [1]; agonist: LPS (TLR4) 0.1 ug/mL): 0.91
- NF-kB SEAP reporter activity (RAW-Dual [1]; [4]): 0.824
- NF-kB SEAP reporter activity (RAW-Dual [1]; [5]): 0.664
- NF-kB SEAP reporter activity (RAW-Dual [1]; [6]): 0.842

Compound: CC(=O)N1c2ccc(-c3ccc(C(=O)O)cc3)cc2C(Nc2ccc(Cl)cc2)CC1C (stereo unspecified) (library stock concentration (final ~1000-fold dilution): 10 mM)
- NF-kB SEAP reporter activity (RAW-Dual [1]; agonist: LPS (TLR4) 0.1 ug/mL): 4.2
- NF-kB SEAP reporter activity (RAW-Dual [1]; [4]): 2.49
- NF-kB SEAP reporter activity (RAW-Dual [1]; [5]): 1.06
- NF-kB SEAP reporter activity (RAW-Dual [1]; [6]): 1.85

Compound: CC(=O)N1c2ccc(-c3ccc(C(=O)O)cc3)cc2C(Nc2ccc(Cl)cc2)CC1C (stereo unspecified)
- NF-kB SEAP reporter activity (RAW-Dual [2]; [7]): 1.56
- NF-kB SEAP reporter activity (RAW-Dual [2]; [8]): 2.37

Compound: CC(=O)OC12COC1CC(O)C1(C)C(=O)C(O)C3=C(C)C(OC(=O)C(O)C(NC(=O)OC(C)(C)C)c4ccccc4)CC(O)(C(OC(=O)c4ccccc4)C21)C3(C)C.O.O.O (stereo unspecified) (library stock concentration (final ~1000-fold dilution): 10 mM)
- NF-kB SEAP reporter activity (RAW-Dual [1]; agonist: LPS (TLR4) 0.1 ug/mL): 1.26
- NF-kB SEAP reporter activity (RAW-Dual [1]; [4]): 0.91
- NF-kB SEAP reporter activity (RAW-Dual [1]; [5]): 0.697
- NF-kB SEAP reporter activity (RAW-Dual [1]; [6]): 0.713

Compound: CC(=O)OC12COC1CC(O)C1(C)C(=O)C(O)C3=C(C)C(OC(=O)C(O)C(NC(=O)OC(C)(C)C)c4ccccc4)CC(O)(C(OC(=O)c4ccccc4)C21)C3(C)C.O.O.O (stereo unspecified)
- NF-kB SEAP reporter activity (RAW-Dual [2]; [7]): 1.07
- NF-kB SEAP reporter activity (RAW-Dual [2]; [8]): 1.23

Compound: CC1OC(OC2C(O)C(OCCc3ccc(O)c(O)c3)OC(CO)C2OC(=O)/C=C/c2ccc(O)c(O)c2)C(O)C(O)C1O (stereo unspecified) (library stock concentration (final ~1000-fold dilution): 10 mM)
- NF-kB SEAP reporter activity (RAW-Dual [1]; agonist: LPS (TLR4) 0.1 ug/mL): 1.21
- NF-kB SEAP reporter activity (RAW-Dual [1]; [4]): 1.05
- NF-kB SEAP reporter activity (RAW-Dual [1]; [5]): 1.03
- NF-kB SEAP reporter activity (RAW-Dual [1]; [6]): 1.11

Compound: CC1OC(OC2C(O)C(OCCc3ccc(O)c(O)c3)OC(CO)C2OC(=O)/C=C/c2ccc(O)c(O)c2)C(O)C(O)C1O (stereo unspecified)
- NF-kB SEAP reporter activity (RAW-Dual [2]; [8]): 1.02

Compound: CN1CCCN=C1/C=C/c1cccc(O)c1.O=C(O)c1cc2ccccc2c(Cc2c(O)c(C(=O)O)cc3ccccc23)c1O (library stock concentration (final ~1000-fold dilution): 10 mM)
- NF-kB SEAP reporter activity (RAW-Dual [1]; agonist: LPS (TLR4) 0.1 ug/mL): 0.973
- NF-kB SEAP reporter activity (RAW-Dual [1]; [4]): 0.993
- NF-kB SEAP reporter activity (RAW-Dual [1]; [5]): 1.01
- NF-kB SEAP reporter activity (RAW-Dual [1]; [6]): 0.594

Compound: CN1CCCN=C1/C=C/c1cccc(O)c1.O=C(O)c1cc2ccccc2c(Cc2c(O)c(C(=O)O)cc3ccccc23)c1O
- NF-kB SEAP reporter activity (RAW-Dual [2]; [7]): 0.944
- NF-kB SEAP reporter activity (RAW-Dual [2]; [8]): 1.12

Compound: CC(C)N1CCN(Cc2cnc(-c3cc(-c4cccc5[nH]ccc45)cc4[nH]ncc34)o2)CC1 (library stock concentration (final ~1000-fold dilution): 10 mM)
- NF-kB SEAP reporter activity (RAW-Dual [1]; agonist: LPS (TLR4) 0.1 ug/mL): 4.66
- NF-kB SEAP reporter activity (RAW-Dual [1]; [4]): 0.196
- NF-kB SEAP reporter activity (RAW-Dual [1]; [5]): 0.982
- NF-kB SEAP reporter activity (RAW-Dual [1]; [6]): 1.86

Compound: CC(C)N1CCN(Cc2cnc(-c3cc(-c4cccc5[nH]ccc45)cc4[nH]ncc34)o2)CC1
- NF-kB SEAP reporter activity (RAW-Dual [2]; [7]): 0.519
- NF-kB SEAP reporter activity (RAW-Dual [2]; [8]): 1.83

Compound: C[N+]1(C)CCC[C@H]1C(=O)O
- NF-kB SEAP reporter activity (RAW-Dual [2]; [7]): 0.952
- NF-kB SEAP reporter activity (RAW-Dual [2]; [8]): 0.985

Compound: C[N+]1(C)CCC[C@H]1C(=O)O (library stock concentration (final ~1000-fold dilution): 10 mM)
- NF-kB SEAP reporter activity (RAW-Dual [1]; agonist: LPS (TLR4) 0.1 ug/mL): 1.08
- NF-kB SEAP reporter activity (RAW-Dual [1]; [4]): 1.08
- NF-kB SEAP reporter activity (RAW-Dual [1]; [5]): 1.16
- NF-kB SEAP reporter activity (RAW-Dual [1]; [6]): 1.08
